JMJD2A Tudor inh: JMJD2A Tudor domain (human) inhibition. O75164. AlphaScreen JMJD2A-Tudor / H3K4me3 peptide binding. Potency, µM (series often up to 114 µM), without a hit: top-dose activity change, negative = inhibition, usual class: inhibitors. 4.4% of 390,000 active. AID 504339; also: % is scaled to controls: 0 for no effect and ±100 for the full control effect; nearly all actives have a fitted effect of over 50% in size
HP1b binding inh: inhibitors of HP1-beta chromodomain binding to methylated histone tails; P83916; AlphaScreen HP1-beta / biotin-H3K9me3 peptide binding; Potency, µM (series often up to 114 µM), without a hit: at the highest dose activity change, negative = inhibition, usual class: inhibitors; 0.56% of 390,000 active; also: nearly all actives have a fitted effect of over 70% in size
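HP1-beta protein (50 nM final) preincubated 30 min at room temperature with biotinylated H3(1-18)K9me3 peptide (50 nM) in PBS pH 7.4, 0.01% Tween-20, then compound added for 30 min. AlphaScreen streptavidin donor/nickel chelate acceptor beads (10 ug/mL final), 30 min dark, luminescence read.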
L3MBTL1 inh: blocks human L3MBTL1 | Q9Y468 | AlphaScreen L3MBTL1–H3K9me1 peptide binding | Potency, µM (highest dose often 57.1 µM), for inactives: at the top dose activity, negative = inhibition, hits mostly inhibitors | 0.66% of 230,000 active | AID 485360; also: % is scaled to controls: 0 for no effect and ±100 for the full control effect; nearly all actives have a fitted effect of over 60% in size
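L3MBTL1 50 nM + b-AHA-H3(1-15)K9me1 75 nM, 30 min RT; compound added, 30 min RT; streptavidin donor/Ni-chelate acceptor beads 10 ug/mL each final, 30 min RT dark; AlphaScreen read.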
BAZ2B block: inhibitors of human BAZ2B bromodomain; Q9UIF8; AlphaScreen BAZ2B-H3K14Ac peptide displacement; Potency, µM (doses to about 114 µM), inactives show at the highest dose activity change, negative = inhibition, actives largely listed as inhibitors; 4.4% of 360,000 active; AID 504333; also: % is scaled to controls: 0 for no effect and ±100 for the full control effect; nearly all actives have a fitted effect of over 60% in size
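BAZ2B (50 nM) with biotin-H3(5-23)K14Ac peptide (50 nM) in PBS pH 7.4, 0.01% Tween-20, preformed 30 min, then compound 30 min at room temperature; top concentration 110uM. AlphaScreen streptavidin donor/nickel chelate acceptor beads (10 ug/mL final), 20 min dark, signal read.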
G9a inh: inhibitors of human histone lysine methyltransferase G9a. Potency, µM (highest dose often 102 µM), inactives show at the highest dose activity, negative = inhibition, most hits filed as inhibitors. 8.8% of 350,000 active. Q96KQ7. G9a H3K9 monomethylation, AlphaScreen, 2 h; also: % is scaled to controls: 0 for no effect and ±100 for the full control effect; nearly all actives have a fitted effect of over 75% in size
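G9a (20 nM) was preincubated 15 min with compound, then reacted 2 h at room temperature with 500 nM biotin-H3K9 peptide and 20 µM SAM. Monomethyl-H3K9 detected by AlphaScreen using anti-H3K9me1 antibody.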
Sfp PPTase inh: blocks B. subtilis Sfp PPTase activity. Q9F4F7. Biochemical Sfp PPTase activity, qHTS. Potency, µM, for the others: largest response in the series, negative = inhibition, usual class: inhibitors. AID 1490. 3.5% of 310,000 active;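 also: the enzyme is Sfp with the accession as filed and its product quenches rhodamine fluorescence; 0% = enzyme reaction without inhibitor and -100% = no enzyme wells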
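Compounds were incubated with enzyme (final 15 nM) for 15 min at room temperature before substrate addition started the reaction. Fluorescence at 525 nm excitation, 598 nm emission was recorded immediately and after 30 minutes.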
* marks the source's active call; other numbers are inactive results; ? = inconclusive; . = no result given; ! = a repeat was not active; [ ] = dose if it differs, or a comment. Rows were chosen to be rich in hits. Some 12% of all compounds tested hit in one or more screens of this group. Calls follow the shape of the dose curve; as a rule, active = well fitted curve in the direction sought with a large enough effect; inconclusive = small, poorly fitted or top-dose-only effect, or another doubt; inactive = no such curve, though single readings can be large; an effect the other way counts as inactive or inconclusive. Potency is read from the fitted curve at half-maximal effect.

SMILES	JMJD2A Tudor inh	HP1b binding inh	L3MBTL1 inh	BAZ2B block	G9a inh	Sfp PPTase inh
Cc1ccc(C(=O)OCC(=O)N2CCOCC2)cc1	-10%	-8%	.	4%	18%	17%
O=[N+]([O-])c1ccc2c(c1)ncn2-c1ccccc1	-9%	15%	1%	1%	-9%	-6%
O=C(CCCCCCC(=O)NCc1ccccc1)NCc1ccccc1	-6%	40%	10%	3%	-3%	13%
CCCCNC1=CC(=O)C(=O)c2ccccc21	-20%	0%	-14%	-37%	-1%	12%
CN1CCN(C(=O)C2CCC(=O)N(Cc3cccc(C(F)(F)F)c3)C2)CC1 (stereo unspecified)	-12%	-2%	.	-6%	.	4%
COc1ccc2c(c1)C(=NN)c1cc(OC)ccc1-2	56µM*	-20%	-15%	40µM*	?	8%
CCn1c(-c2ccc(C(C)(C)C)cc2)n[nH]c1=S	45µM*	-4%	-1%	3%	0.56µM*	-29%
Cc1cc(Br)cc(C)c1OCC(=O)Nc1ccc(S(=O)(=O)Nc2ncccn2)cc1	-19%	10%	.	-8%	-45%[59 µM]	.
CN1CCC(N(C)CC(C)(C)NS(=O)(=O)c2ccccc2)CC1	-18%	82%	-11%	-3%	?	12%
COc1cc(OC)cc(-c2nnc(NC(=O)CCS(=O)(=O)c3ccc(C)cc3)o2)c1	-11%	26%	-12%	4%	-7%[0.501 µM]	.
CCOC(=O)c1ccc(N2CCN(c3ccccc3F)CC2)c(NC(=O)Nc2cccc(OC)c2)c1	-35%	-4%	-7%	-25%	-48%[59 µM]	20%
CC(=O)c1cccc(NC(=O)NCCc2c[nH]c3ccccc23)c1	-15%	5%	.	-7%	.	?
CCN(CC)C(=O)c1sc(N)c(C#N)c1C	-5%	-4%	0%	16%	?	-17%
CC(=O)Nc1ccc(NC(=O)COc2ccc(-c3ccc(C#N)cc3)cc2)cc1	2%	42%	5%	6%	1%[0.501 µM]	.
O=C(O)c1ccccc1C(=O)Nc1ccc(Br)c2cccnc12	-4%	49%	-19%	-20%	-37%[59 µM]	40µM*
COc1ccc(/C=N/NC(N)=S)cc1OC(=O)c1cccc2ccccc12	-21%[57.1 µM]	-10%	-11%	?	7%	10%
CCCS(=O)(=O)Nc1c(C(=O)O)[nH]c2ccc(OC)cc12	-36%	-6%	2%	-37%	-7%[59 µM]	6%
CCn1c(C)cs/c1=N\S(=O)(=O)c1ccccc1	-11%	39%	0%	9%	-47%[2.33 µM]	.
CC(Sc1nc(NCc2ccccc2)nc(N(C)C)n1)C(=O)Nc1ccccc1 (stereo unspecified)	-12%	47%	-2%	-26%	.	15%
CCOc1ccc(NCCC(O)c2ccc(F)cc2)cc1 (stereo unspecified)	?	?	.	50µM*	-33%[2.33 µM]	-2%
CCn1ccc(C(=O)Nc2ccsc2C(=O)OC)n1	-17%	15%	.	14%	.	8%
C#CCOCCOCCOCCNc1nc(N2CCN(C(=O)[C@H]([C@@H](C)CC)n3cc([C@@H](N)Cc4ccc(O)cc4)nn3)CC2)nc(N2CCN(C(=O)[C@H]([C@@H](C)CC)n3cc([C@@H](N)Cc4ccc(O)cc4)nn3)CC2)n1	?	35%	-16%	50µM*	-1%[12.7 µM]	15%
COc1ccc(S(=O)(=O)Nc2cc3c4c(c2)CC(=O)N4CCC3)cc1	-16%	-4%	6%	-20%	32µM*	.
CC(=O)Nc1ccc(S(=O)(=O)N(C)CC(=O)N2CCN(C(=O)c3ccco3)CC2)cc1	-12%	0%	-2%	.	.	.
CCOC(=O)C1CCN(C(=O)c2cc(COc3ccc(OC)c4ccccc34)on2)CC1	-16%	-18%	.	?	45µM*	-1%
SMILES	JMJD2A Tudor inh	HP1b binding inh	L3MBTL1 inh	BAZ2B block	G9a inh	Sfp PPTase inh
CN(C)C1(CNC(=O)C2CCC(=O)N(CCc3ccc(Cl)cc3)C2)CCCCC1 (stereo unspecified)	-2%	7%	.	-7%	14%	4%
CC(=O)N1CC(C)Oc2ccc(S(=O)(=O)NC(CC(=O)O)c3ccccc3C)cc21 (stereo unspecified)	-14%	34%	.	-30%	50µM*	20%
COc1ccc(OC)c(NC(=O)c2cccc(Cn3cc(Br)c([N+](=O)[O-])n3)c2)c1	-27%	-7%	-8%	-11%	2.5µM*	-12%
COCC(=O)N1CCC2(CCCN(c3ccncc3)C2)CC1	.	.	.	.	4%[12.7 µM]	5%
COc1ccc(C(=O)C(=NNc2ccccc2)c2ccc(OC)cc2)cc1	45µM*	?	.	.	.	.
O=C1CC(c2ccccc2)=C(c2ccccc2)C1c1ccccc1 (stereo unspecified)	15%	63%	.	.	.	.
O=C(NC(=S)N1CCCc2ccccc21)c1ccccc1	?	-11%	-6%	?	29%[0.501 µM]	-1%
Nc1c(-c2nc(-c3cccs3)no2)nnn1-c1ccc(Cl)cc1	8%	25%	.	-3%	4%[59 µM]	.
COc1ccc(C(=O)NC(=S)Nc2ccc(CN3CCCCC3)cc2)cc1Cl	?	-34%	-3%	?	13µM*	10%
CCCS(=O)(=O)Nc1cc(-c2cn3ccc(C)cc3n2)ccc1C	-30%	43%	.	-2%	6%[59 µM]	.
COc1ccccc1Nc1nc(N)nc(CN2CC(C)CC(C)C2)n1 (stereo unspecified)	-8%	28%	.	?	10µM*	18%
CCN(c1ccccc1)S(=O)(=O)c1ccc(C(=O)N(C)CCc2ccc(OC)c(OC)c2)cc1	-15%	-10%	.	-15%	-5%	15%
Cc1ccccc1/C=C/C(=O)c1ccc([N+](=O)[O-])o1	?	?	-5%	35µM*	-8%[2.33 µM]	.
CCNc1ccccc(C(=O)/C=C/c2ccc3c(c2)OCO3)c1=O	56µM*	?	.	45µM*	5µM*	45µM*
O=C(NC1CCCCC1)C(c1ccncc1)N(C(=O)c1csnn1)c1cccc(F)c1 (stereo unspecified)	5%	28%	.	-5%	-6%	11%
Cc1cncn1CCc1nc2c3ccccc3nc(SCC(=O)Nc3cccc(Cl)c3)n2n1	?	30%	-19%	11µM*!	14µM*	?
O=C(Nc1ccc2c(c1)OCO2)C1CCCCC1	11%	27%	.	-17%	?	7%
CSCC[C@H](NC(=O)[C@H](CC(C)C)NC(=O)[C@@H]1CCCN1C(=O)[C@H](Cc1ccccc1)NC(=O)[C@H](Cc1ccccc1)NC(=O)[C@H](CCC(N)=O)NC(=O)[C@H](CCC(N)=O)NC(=O)[C@@H]1CCCN1C(=O)[C@H](CCCCN)NC(=O)[C@@H]1CCCN1C(=O)[C@@H](N)CCCN=C(N)N)C(N)=O	.	.	.	.	.	1%
COCCN=c1scc(-c2cccs2)n1/N=C/c1ccc(O)c(O)c1O	8.9µM*	?	?	35µM*	5.6µM*	7.1µM*
O=C(O)C1OC(Oc2c(-c3ccc(O)c(O)c3)oc3cc(O)cc(O)c3c2=O)C(O)C(O)C1O (stereo unspecified)	32µM*	?	?	35µM*	32µM*	-10%
